# Key:
# Assay type in all cases: functional
# [1] = test system: Plasmodium falciparum; assay: GSK_TCMDC: Inhibition of Plasmodium falciparum 3D7 in whole red blood cells, using parasite LDH activity as an index of growth. Test compounds present at 2uM
# [2] = test system: Plasmodium falciparum; assay: GSK_TCMDC: Inhibition of Plasmodium falciparum Dd2 in whole red blood cells, using parasite LDH activity as an index of growth. Test compounds present at 2uM
# [3] = test system: HepG2; assay: GSK_TCMDC: Percent inhibition of human HepG2 cell line. Test compounds present at 10uM.
Compound,Inhibition [1] [%],Inhibition [2] [%],Inhibition [3] [%]
COc1cccc(CNC(=O)c2cnc(N3CCN(c4ccncc4)CC3)c(Cl)c2)c1.O=C(O)C(F)(F)F,89,12,25
Cc1c(NC(=O)COc2ccc(Cl)cc2C(=O)c2cc(F)cc(C(F)(F)F)c2)ccc2ncsc12,86,18,0
N=C(N)Nc1nc(-c2ccc(NC(=O)Nc3cccc(-c4csc(NC(=N)N)n4)c3)cc2)cs1,94,80,0
Cc1ccc(N2C(=O)C3C(C2=O)C2(c4ccccc4)C(=O)C3(c3ccccc3)C(c3ccccc3)=C2c2ccccc2)c(C)c1 (configuration not stated),96,96,3
Cc1[nH]c(C)c(-c2ccc(OCc3ccccc3C(F)(F)F)nc2)c(=O)c1Br,98,97,35
O=C(NCCc1ccc(Cl)c(Cl)c1)C1CCCN(C(=O)c2ccc(O)c(-c3ccc(Cl)c(Cl)c3)c2)C1 (configuration not stated),96,65,0
COc1ccc(C=Cc2ccc(-c3c(C)[nH]c(C)c(Cl)c3=O)cc2)cc1OC,97,96,12
O=C(Nc1cccc(CN2CCCN(Cc3ccc(O)cc3)CC2)c1)c1cc2ccccc2o1.O=C(O)C(F)(F)F,95,62,10
CCc1cn(CCS(C)(=O)=O)c2ccc(C(=O)N[C@@H](Cc3ccccc3)[C@H](O)CNC(C)(C)CCCC(C)C)cc12.O=CO,87,96,16
CC1CN(c2cnn(C/C=C/c3ccc(NC(=O)c4ccc5nonc5c4)cc3)c(=O)c2Cl)CC(C)N1.O=C(O)C(F)(F)F (configuration not stated),94,35,71
Cc1cccc(-n2c(Nc3ccc(C)c(Cl)c3)nc3ccc(S(=O)(=O)NC(C)C(C)C)cc32)c1 (configuration not stated),97,97,0
CC(=O)N(Cc1nc(-c2cc(Cl)c(Cl)s2)cs1)c1c(C)cccc1C,98,95,5
c1ccc(COc2ccc(Cn3ccc(-c4ccc(-n5ccnc5)cc4)n3)cc2)cc1.c1ccc(COc2ccc(Cn3nccc3-c3ccc(-n4ccnc4)cc3)cc2)cc1,94,67,2
CC(C)C[C@@H](C(=O)N[C@H](C(=O)Nc1nccs1)C(C)(C)C)[C@H](CCC(F)(F)F)N(O)C=O,97,71,11
C[C@@H](Oc1cc(-n2cnc3cc(SCCN4CCN(C)CC4)ccc32)sc1C(N)=O)c1ccccc1Cl,90,65,46
Cc1ccc2[nH]c(C3CCCNC3)c(-c3ccncc3)c2c1 (configuration not stated),100,22,10
N#CCCN1CCN(Cc2cccc(-c3ccc(-c4nc5cc(C(F)(F)F)ccc5[nH]4)cc3)c2)CC1.O=C(O)C(F)(F)F,100,63,23
Cc1cc(-c2nc3cc(C(=N)N)ccc3[nH]2)c(C)cc1-c1nc2cc(C(=N)N)ccc2[nH]1.Cl,96,97,0
c1ccc(Oc2ccc(Nc3ccnc4cc(-c5ccc(CNCCN6CCOCC6)o5)ccc34)cc2)cc1,99,99,20
CNCCNCc1cccc(-c2cccc(-c3nc4cc(F)ccc4[nH]3)c2)c1.O=C(O)C(F)(F)F,98,15,20

Compound,Inhibition [1] [%],Inhibition [2] [%],Inhibition [3] [%]
O=C(NCc1ccc(Cl)c(Cl)c1)c1ccc(-c2nc3cc(F)c(F)cc3[nH]2)cc1,81,12,0
CCOC(=O)C1CCN(CCCNC(=O)/C(=C/C=C/c2cc3cc(Cl)c(Cl)cc3[nH]2)OC)CC1,87,78,23
O=C(NCC1CCC(C(=O)NCc2cccc3ccccc23)CC1)c1ccc(O)c(-c2ccc(Cl)c(Cl)c2)c1 (configuration not stated),100,92,0
Cn1nccc1C(=O)NCCNCc1cccc(-c2ccc(-c3nc4cc(C(F)(F)F)ccc4[nH]3)s2)c1.O=C(O)C(F)(F)F,100,99,36
CC(C)C[C@H](Nc1ccnc(NCC2CCCCC2)n1)C(=O)NCCc1ccccc1.O=C(O)C(F)(F)F,88,66,10
Cc1ccc(Cn2nc(Cl)c(N3CCNCC3)cc2=O)cc1NC(=O)Nc1ccc(-c2ccccc2)cc1.O=C(O)C(F)(F)F,98,97,100
CCOC(=O)c1ccc(NC(=O)NCCCC2CCCN(CCCCCNC(=O)/C=C/c3ccc(Cl)c(Cl)c3)C2)cc1 (configuration not stated),96,30,14
COc1cccc(CC(=O)NC2CCN(c3ccnc4cc(Cl)ccc34)C2)c1.O=C(O)C(F)(F)F (configuration not stated),100,85,9
Cc1ccc(CNC(=O)[C@H](Cc2ccccc2)Nc2cc(C)nc(Nc3ccccc3)n2)cc1.O=C(O)C(F)(F)F,100,91,16
CCN(CCCN1CCCCC1)c1cc(C)nc(Nc2ccc(Cl)c(C(F)(F)F)c2)n1.O=C(O)C(F)(F)F,96,55,43
Cc1ccc(S(=O)(=O)n2cc(-c3ccnc(N)c3)c3cc(Br)cnc32)cc1,98,31,8
CCNc1cc(C)nc(Nc2ccc(NC(=O)c3c(F)cccc3Cl)cc2)n1,100,89,49
COc1ccc(CN2CCC(NCc3cccc(C(F)(F)F)c3)CC2)cc1.O=C(O)C(F)(F)F,99,8,6
O=C(/C=C/c1ccc(Cl)c(Cl)c1)NCCCCCCN1CCCN(C(=O)Nc2ccc(F)c(F)c2)CC1,89,2,72
COc1ccc(Cl)cc1NC(=O)Nc1ccc2c(c1)CCN(C1CCC1)CC2.Cl,98,19,38
O=C(c1cc(C(=O)NC2CCCCC2)c(=O)n(C2CCCCC2)c1)c1cc(F)ccc1O,99,98,22
COc1ccc2[nH]ccc(=NN=CC=Cc3ccccc3)c2c1,100,99,11
N#Cc1ccc(N/C(=N\c2ccccc2Br)N(C2CCCCC2)C2CCCCC2)c(O)c1,99,96,4
CCCOc1c(CCNCCCCNCCc2ccc3ccccc3c2OCCC)ccc2ccccc12.CS(=O)(=O)O,100,78,100
O=C(O)C(F)(F)F.O=C1CCCN1CCCNCc1ccc(-c2ccc(-c3nc4cc(C(F)(F)F)ccc4[nH]3)cc2)cc1,100,98,10

Compound,Inhibition [1] [%],Inhibition [2] [%],Inhibition [3] [%]
NC(=O)C1CCN(Cc2ccc(-c3ccc(-c4nc5cc(C(F)(F)F)ccc5[nH]4)cc3)cc2)CC1.O=C(O)C(F)(F)F,100,90,25
CCNc1cc(C(=O)N[C@@H](Cc2ccccc2)[C@H](O)CNC2(CC)CC2)cc(N2CCCCS2(=O)=O)c1.Cl,97,94,59
O=C(Nc1ccsc1C(=O)NC1CCCCC1)c1ccc(F)cc1,86,11,3
COc1ccc(CCn2c(C3CCCCC3)nc3oc4ccccc4c(=O)c3c2=O)cc1,91,66,12
Cc1ccc(F)cc1S(=O)(=O)NCC(C)c1ccc(NC(=O)Nc2cccc(F)c2)cc1 (configuration not stated),95,5,20
O=C(NCCCN1CCCC1=O)NCc1ccccc1,99,4,8
CCN(CC)CCCNCc1ccc(-c2ccc(C(F)(F)F)cc2)cc1,95,35,53
COc1ccc2nccc([C@@H](O)CN3CCC(NCc4cc5cccc6c5n(c4=O)CCC6)CC3)c2c1.O=C(O)C(=O)O,98,97,33
O=C(CCc1c[nH]cn1)Nc1cccc(-c2ccc(-c3nc4cc(F)ccc4[nH]3)cc2)c1,100,79,18
COc1cccc(-c2cccc(NC(=O)C3CCN(Cc4ccc(O)cc4)CC3)c2)c1,97,97,9
COc1ccc(S(=O)(=O)N2CCOCC2)cc1NC(=O)c1cc2ccccc2o1,93,0,8
CC(C)[C@H](NC(=O)c1c(F)cccc1F)C(=O)Nc1ccc(Cc2nc3ccccc3s2)cc1,82,72,3
CNCc1cccc2nc(-c3csc(Cc4cc(Cl)ccc4OCC(C)C)n3)[nH]c12,100,33,9
Cc1oc(-c2ccccc2)nc1CCOc1ccc(C[C@H](Nc2ccccc2C(=O)c2ccccc2)C(=O)NCc2ccccn2)cc1,88,54,0
CCC(=O)Nc1cc(=O)[nH]c2nc(-c3ccc(Cl)cc3)nn12,84,62,3
COc1cc(NC(=O)/C=C/c2cc(F)cc(F)c2F)cc(OCCN2CCC3(CC2)OCCO3)c1.O=C(O)C(=O)O,98,26,17
CCCNCc1ccc(-c2ccc(CN(CCOC)C(=O)c3ccccc3)cc2)nc1.O=C(O)C(F)(F)F,94,25,16
Cl.Clc1ccc2c(NCCNc3ccnc4cc(Cl)ccc34)ccnc2c1,100,96,6
c1ccc(C(c2ccccc2)N2CCN(C(c3cccnc3)c3nnnn3C3CCCC3)CC2)cc1 (configuration not stated),83,59,4
